Source: the supplement of paper PMC12350171
Structures can show the parent of a compound that is named as a salt. A number with no mark means an inactive call.

What was measured:
Details in all cases: 20 µM
[1] = test system: Salmonella enterica typhimurium; test: growth AUC normalised to DMSO control (fraction of control); higher = less growth inhibition, active = hit call of the paper
Method in brief: (§1)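 Hemin and NAD were added to the medium for Haemophilus parainfluenzae. All pathogens, after two anaerobic passages, were inoculated at a starting OD578 of 0.01 into pre-reduced mGAM plates with 20 μM compound and 1% DMSO under breathable seals, and OD578 was read hourly for 24 h in three biological replicates. AUC of each growth curve was obtained with the trapezoidal rule up to the exponential-to-stationary transition and normalised to DMSO controls from the same plate.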

Shigella flexneri = test: as above
Method in brief: as §1

Vibrio cholerae = test: as above
Method in brief: as §1

[2] = test system: Yersinia pseudotuberculosis; test: as above
Method in brief: as §1

P. vulgatus RND KO = test: growth AUC normalised to DMSO control (median) (fraction of control); higher = less growth inhibition, active = hit call of the paper
Method in brief: (§2)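 Strains were passaged twice overnight without oxygen, then grown in mGAM in 96-well plates with each approved-drug library compound at 20 μM and 1% DMSO, starting at OD578 0.01. OD578 was read hourly for 24 h inside an anaerobic incubator. Curves were truncated at entry into stationary phase, and the trapezoidal-rule area under the curve was normalised to same-plate vehicle wells. The value is the median across three biological replicates.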

P. vulgatus WT = test: as above
Method in brief: as §2

[3] = test system: S. enterica typhimurium WT; test: as above
Method in brief: as §2

[4] = test system: S. enterica typhimurium tolC KO; test: as above
Method in brief: as §2
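Throughout, for growth AUC normalised to DMSO control (median): active when median AUC fell below 0.1.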

| Compound | growth AUC normalised to DMSO control [1] | growth AUC normalised to DMSO control (Shigella flexneri) | growth AUC normalised to DMSO control (Vibrio cholerae) | growth AUC normalised to DMSO control [2] | growth AUC normalised to DMSO control (P. vulgatus RND KO) | growth AUC normalised to DMSO control (P. vulgatus WT) | growth AUC normalised to DMSO control [3] | growth AUC normalised to DMSO control [4] |
| --- | --- | --- | --- | --- | --- | --- | --- | --- |
| CCCCCN(CCCCC)C(=O)C(CCC(=O)O)NC(=O)c1ccc(Cl)c(Cl)c1 (stereo not given) [Lorglumide sodium salt] | 1 | 0.965 | 0.986 | 1.01 | 0.947 | 0.959 | 1 | 0.991 |
| CC[N+](CC)(CC(=O)Nc1c(C)cccc1C)Cc1ccccc1 [Denatonium benzoate] | 1.01 | 1.02 | 1.03 | 0.982 | 1.05 | 1.09 | 0.999 | 1.01 |
| OC(CCN1CCCCC1)(c1ccccc1)C1CC2C=CC1C2 (stereo not given) [Biperiden hydrochloride] | 0.987 | 0.967 | 0.934 | 1 | 0.994 | 1.01 | 1.01 | 0.946 |
| COc1ccccc1N1CCN(CC(O)COc2cccc3ccccc23)CC1 (stereo not given) [Naftopidil dihydrochloride] | 1.01 | 1 | 0.894 | 0.991 | 0.933 | 0.971 | 1.01 | 0.914 |
| C#C[C@]1(O)CC[C@H]2[C@@H]3CCC4=CCCC[C@@H]4[C@H]3CC[C@@]21C [Lynestrenol] | 0.997 | 0.973 | 1.01 | 0.972 | 0.945 | 0.976 | 1.02 | 1 |
| Cc1ccnc(NS(=O)(=O)c2ccc(N)cc2)n1 [Sulfamerazine] | 0.973 | 1.03 | 0.977 | 1.01 | 0.988 | 1.01 | 0.986 | 0.998 |
| N=C(N)N1CCc2ccccc2C1 [Debrisoquin sulfate] | 0.995 | 0.975 | 1.01 | 1.01 | 1.02 | 1.01 | 1 | 1 |
| O=C(CCCN1CCC(O)(c2ccc(Cl)cc2)CC1)c1ccc(F)cc1 [Haloperidol] | 0.976 | 0.966 | 0.97 | 0.966 | 0.965 | 0.963 | 0.998 | 0.962 |
| CC[C@H](C)C(=O)O[C@H]1C[C@@H](C)C=C2C=C[C@H](C)[C@H](CC[C@@H]3C[C@@H](O)CC(=O)O3)[C@H]21 [Lovastatin] | 0.999 | 0.997 | 0.995 | 0.999 | 0.958 | 0.928 | 0.99 | 0.967 |
| CN(C)CCCN1c2ccccc2CCc2ccccc21 [Imipramine hydrochloride] | 0.998 | 0.994 | 0.935 | 1.01 | 1 | 0.998 | 1.02 | 0.984 |
| CC(=O)c1ccc2c(c1)N(CCCN1CCC(CCO)CC1)c1ccccc1S2 [Piperacetazine] | 0.971 | 1.05 | 1.03 | 1.01 | 1.01 | 1.02 | 1 | 0.948 |
| CCCC1C(=O)N2C(N(C)C)=Nc3ccc(C)cc3N2C1=O (stereo not given) [Azapropazone] | 0.983 | 0.96 | 0.958 | 0.964 | 0.993 | 1 | 1 | 0.995 |
| CN1CCC(=C2c3ccccc3C=Cc3ccccc32)CC1 [Cyproheptadine hydrochloride] | 0.998 | 1 | 0.91 | 1 | 0.97 | 0.976 | 1.01 | 0.969 |
| CNCCc1ccccn1 [Betahistine mesylate] | 0.997 | 0.976 | 0.985 | 1.01 | 1 | 1 | 1.02 | 1.01 |
| CCn1nc(C(=O)O)c(=O)c2cc3c(cc21)OCO3 [Cinoxacin] | 0.0189 (active) | 0.0786 (active) | 0.0544 (active) | 0.0459 (active) | 1 | 1.01 | 0.0574 (active) | 0.0349 (active) |
| NC[C@@H]1O[C@H](O[C@H]2[C@@H](O)[C@H](O[C@@H]3[C@@H](O)[C@H](N)C[C@H](N)[C@H]3O[C@H]3O[C@H](CN)[C@@H](O)[C@H](O)[C@H]3N)O[C@@H]2CO)[C@H](N)[C@@H](O)[C@@H]1O [Neomycin sulfate] | 1.01 | 1.04 | 1.05 | 1 | 1.02 | 1.01 | 0.999 | 1.03 |
| CC(=O)OCC(=O)[C@@]1(O)CC[C@H]2[C@@H]3CCC4=CC(=O)CC[C@]4(C)[C@@]3(F)[C@@H](O)C[C@@]21C [Fludrocortisone acetate] | 0.995 | 0.988 | 1 | 1 | 1.02 | 1.04 | 1.02 | 0.981 |
| COC(=O)Nc1nc2cc(C(=O)c3ccccc3)ccc2[nH]1 [Mebendazole] | 0.975 | 0.975 | 0.951 | 0.996 | 0.998 | 0.991 | 0.998 | 0.989 |
| Cc1c(OCC(F)(F)F)ccnc1C[S+]([O-])c1nc2ccccc2[nH]1 (stereo not given) [Lansoprazole] | 1 | 1 | 0.941 | 0.994 | 0.984 | 0.973 | 1 | 0.852 |
| CC(C)NCC(O)c1ccc(NS(C)(=O)=O)cc1 (stereo not given) [Sotalol hydrochloride] | 1 | 1.06 | 1.04 | 1.02 | 1.02 | 1.06 | 1.01 | 0.998 |
| CC(COc1ccccc1)NC(C)C(O)c1ccc(O)cc1 (stereo not given) [Isoxsuprine hydrochloride] | 0.979 | 0.989 | 1 | 0.989 | 1.02 | 1.01 | 0.998 | 1 |
| CC(=O)NCCCS(=O)(=O)O [Acamprosate calcium] | 1 | 1.02 | 1 | 0.99 | 1.02 | 1.03 | 1 | 0.996 |
| CCOc1ccc(Cc2nccc3cc(OCC)c(OCC)cc23)cc1OCC [Ethaverine hydrochloride] | 1.01 | 1.04 | 1 | 1.01 | 1 | 0.998 | 1 | 0.969 |
| Clc1cc(Cl)c(OCC#CI)cc1Cl [Haloprogin] | 1.02 | 1.02 | 1.05 | 0.973 | 1.01 | 1.08 | 1.04 | 0.993 |
| CC1=C(/C=C/C(C)=C/C=C/C(C)=C\C(=O)O)C(C)(C)CCC1 [Isotretinoin] | 0.994 | 0.992 | 1 | 1 | 1.01 | 0.989 | 0.999 | 1 |
| CCCCNc1ccc(C(=O)OCCN(C)C)cc1 [Tetracaine hydrochloride] | 1.01 | 1.01 | 1.01 | 1 | 1.04 | 1.07 | 0.999 | 0.993 |
| CCCCOc1cc(C(=O)NCCN(CC)CC)c2ccccc2n1 [Dibucaine] | 1 | 1.03 | 1.03 | 1.05 | 1.04 | 1.01 | 1.01 | 0.993 |
| CN1CCN(CCCN2c3ccccc3Sc3ccc(S(=O)(=O)N(C)C)cc32)CC1 [Thioproperazine dimesylate] | 0.999 | 0.986 | 0.968 | 1 | 1.03 | 1.01 | 0.994 | 0.96 |
| CN(C)CCCO[C@@H]1[C@H]2OC(C)(C)O[C@H]2O[C@@H]1[C@H](O)CO [Amiprilose hydrochloride] | 0.904 | 1 | 0.986 | 0.997 | 0.969 | 0.966 | 1.01 | 1 |
| CC(=O)OCC(=O)[C@@]12OC(C)(C)O[C@@H]1C[C@H]1[C@@H]3C[C@H](F)C4=CC(=O)C=C[C@]4(C)[C@@]3(F)[C@@H](O)C[C@@]12C [Fluocinonide] | 0.994 | 0.97 | 0.973 | 1.12 | 0.967 | 0.951 | 1.01 | 0.995 |
